Bioassay records: PubChem, Broad Institute
DUX4 inh – DUX4-mediated transcription inhibition; hit rate 0.8% among 37,000; 293T-iDUX4 ZSCAN4-Gaussia luciferase reporter, 24 h; active compounds read low; AID 1224904; activity change, negative = inhibition, % (no concentration beside the values);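 active = mean inhibition of at least 10% in the main channel, exceeding the control channel by a set limit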;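 also: 0% = median of neutral control wells and -100% = median of positive control wells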
Active calls of the source: *; ! = a repeat was not active. This excerpt belongs to a sample that is enriched for hits.

SMILES	DUX4 inh
C[C@@H]1CN([C@H](C)CO)C(=O)c2c(c3ccccc3n2C)-c2ccccc2CO[C@@H]1CN(C)Cc1cccc2c1OCCCO2	-6
CCCNC(=O)N1C[C@@H]2N[C@H](C1)C2c1ccc(-c2cccnc2)cc1 (some centres undefined)	-1
C[C@@H]1CCCCO[C@@H](CN(C)C(=O)CCC(F)(F)F)[C@@H](C)CN([C@@H](C)CO)C(=O)c2cc(NS(=O)(=O)c3cccs3)ccc2O1	-1
COc1cccc(NC(=O)Nc2ccc3c(c2)C(=O)N(C)C[C@H](OC)[C@H](C)CN[C@@H](C)CO3)c1	-3
CN(C)CC#Cc1ccc([C@@H]2[C@H](C#N)N[C@@H]2CO)cc1	1
COc1ccc2c3c([nH]c2c1)[C@H](CO)N(Cc1ccncc1)CC31CN(C(=O)Cc2ccncc2)C1	12
CC(=O)N1CC(=O)N2[C@H](CO)[C@H](c3ccc(C#Cc4cccnc4)cc3)[C@H]2C1	-20*
Cc1ccccc1-c1ccc([C@H]2[C@H](CO)N3CCCCN(S(=O)(=O)c4ccc(F)cc4)C[C@@H]23)cc1	-56*
COc1cccc(NC(=O)N2CC(=O)N3[C@H](CO)[C@@H](c4ccc(C#CC5CCCCC5)cc4)[C@@H]3C2)c1	5
C[C@@H]1CN([C@@H](C)CO)C(=O)c2cc(NC(=O)c3ccncc3)ccc2O[C@@H](C)CCCCO[C@H]1CN(C)C(=O)Nc1cccc2ccccc12	0
C[C@H]1CN([C@@H](C)CO)C(=O)c2c(c3ccccc3n2C)-c2ccccc2CO[C@@H]1CN(C)Cc1ccc(Cl)c(Cl)c1	-49*
CC(C)NC(=O)N(C)C[C@@H]1OCc2ccccc2-c2ccccc2C(=O)N([C@H](C)CO)C[C@@H]1C	12
COc1ccc(S(=O)(=O)N2CCCCN3[C@H](C2)[C@H](c2ccc(C#CC(C)C)cc2)[C@@H]3CO)cc1	8
CCC(=O)N1CC2(C1)[C@H](c1ccccc1)[C@@H](CO)N2Cc1ccccc1F	3
C[C@H](CO)N1C[C@H](C)[C@H](CN(C)Cc2cccc3c2OCCCO3)OCc2ccccc2-c2ccccc2C1=O	-1
CN(C)C(=O)[C@@H]1[C@@H](CO)[C@@H]2Cn3c(ccc(C4=CCCCC4)c3=O)[C@@H]2N1Cc1ccc2c(c1)OCO2	-15*
C/C=C/c1ccc([C@H]2[C@@H](CO)N3CCCCN(C(=O)Nc4ccc(F)cc4)C[C@@H]23)cc1	15
COc1ccc2c3c([nH]c2c1)[C@@H](CO)N(C(=O)CN(C)C)CC31CCN(Cc2ccncc2)CC1	9
N#C[C@@H]1[C@@H](c2ccc(-c3cccc(F)c3)cc2)[C@@H](CO)N1C(=O)NC1CCCC1	2
c1ncc(-c2ccc(C3[C@@H]4CN(Cc5ccc6c(c5)OCO6)C[C@H]3N4)cc2)cn1 (some centres undefined)	-4
OC[C@@H]1[C@@H](c2ccc(C#CC3(O)CCCC3)cc2)[C@H]2CN(Cc3ccncc3)CCCCN12	13
C[C@@H](O)C#Cc1ccc([C@H]2[C@@H](CO)N3CCCCN(C(=O)c4ccc5c(c4)OCO5)C[C@H]23)cc1	-32*
COc1ccc2c3c(n(C)c2c1)[C@H](CO)N(C(C)=O)CC31CN(C(=O)C2CC2)C1	14
CC(C)CC#Cc1ccc([C@H]2[C@@H](CO)N3CCCCN(S(=O)(=O)c4ccc(F)cc4)C[C@@H]23)cc1	-34*
COc1ccc(C#Cc2ccc3c(c2)[C@H]2[C@H](CCN2C(=O)c2ccccc2F)[C@H](CO)N3)cc1	-32*
SMILES	DUX4 inh
N#C[C@@H]1[C@@H](c2ccccc2)[C@H](CO)N1C(=O)CN1CCOCC1	-2
CC(C)(O)C#Cc1ccc([C@H]2[C@@H](CO)N3CCCCN(C(=O)c4ccc(F)cc4)C[C@@H]23)cc1	7
O=C(C1CCOCC1)N1C[C@@H]2N[C@H](C1)C2c1ccc(-c2cccc(F)c2)cc1 (some centres undefined)	-8
CN(C)C(=O)C[C@H]1CC[C@H]2[C@@H](COC[C@@H](O)CN2Cc2ccc(C(F)(F)F)cc2)O1	5
Cc1cccc(S(=O)(=O)N2CCCCN3[C@H](CO)[C@@H](c4ccc(C#C[C@@H](C)O)cc4)[C@H]3C2)c1	12
COc1ccc2c3c([nH]c2c1)[C@H](CO)N(C(=O)Nc1ccc(F)cc1)CC31CN(S(C)(=O)=O)C1	7
CC(C)NC(=O)N1CCCCN2[C@@H](CO)[C@H](c3ccc(C#Cc4ccccc4F)cc3)[C@@H]2C1	-9
Cn1cnc(S(=O)(=O)N2CCCCN3[C@H](C2)[C@H](c2ccc(-c4cccc(F)c4)cc2)[C@@H]3CO)c1	9
CO[C@H](CN(C)C(=O)c1ccc2c(c1)OCO2)[C@@H](C)CN([C@H](C)CO)S(=O)(=O)c1ccc(F)cc1	0
CN(C)CC#Cc1ccc([C@@H]2[C@H]3CN(C(=O)CN(C)C)CCCCN3[C@H]2CO)cc1	35
C[C@@H]1CN([C@H](C)CO)C(=O)c2c(c3ccccc3n2C)-c2ccccc2CO[C@H]1CN(C)Cc1cccc(O)c1	4
COc1ccc2c3c([nH]c2c1)[C@H](CO)N(Cc1cccc(Cl)c1)CC31CN(C)C1	-7
c1cncc(CN2C[C@@H]3N[C@H](C2)C3c2ccc(-c3cccnc3)cc2)c1 (some centres undefined)	-3
CNC[C@@H]1Oc2cc(-c3cccnc3)ccc2S(=O)(=O)N([C@@H](C)CO)C[C@H]1C	0
COc1ccc(-c2ccc(C3[C@@H]4CN(S(=O)(=O)c5ccccc5C)C[C@H]3N4)cc2)cc1 (some centres undefined)	-42*!
O=C(Nc1ccccc1F)N1CCCCN2[C@H](CO)[C@H](c3ccc(C#Cc4cccnc4)cc3)[C@H]2C1	-36*
O=C(c1ccccc1)N1CC(=O)N2[C@H](C1)[C@H](c1ccc(C#CC3CC3)cc1)[C@@H]2CO	4
COc1cccc(NC(=O)N2CC(=O)N3[C@@H](CO)[C@H](c4ccc(C#CC5CCCCC5)cc4)[C@@H]3C2)c1	-47*
c1ncc(-c2ccc(C3[C@@H]4CN(Cc5cocn5)C[C@H]3N4)cc2)cn1 (some centres undefined)	12
CCS(=O)(=O)N1CCCCN2[C@H](C1)[C@@H](c1ccc(-c3ccccc3C)cc1)[C@@H]2CO	9
COc1cccc(C#Cc2ccc3c(c2)[C@@H]2[C@@H](CCN2C(=O)c2ccccc2F)[C@@H](CO)N3)c1	8
N#Cc1cccc(-c2ccc(C3[C@@H]4CN(C(=O)c5ccncc5)C[C@H]3N4)cc2)c1 (some centres undefined)	1
COc1ccc2c3c([nH]c2c1)[C@@H](CO)N(C(=O)NC(C)C)CC31CN(C(=O)c2ccccn2)C1	0
C[C@@H]1CN([C@@H](C)CO)S(=O)(=O)c2ccc(-c3cncnc3)cc2O[C@H]1CN(C)C(=O)NC1CCCC1	-1
N#Cc1cccc(-c2ccc(C3[C@@H]4CN(C(=O)c5cccnc5)C[C@H]3N4)cc2)c1 (some centres undefined)	-4
SMILES	DUX4 inh
COc1ccc2c3c([nH]c2c1)[C@H](CO)N(Cc1ccncc1)CC31CN(S(C)(=O)=O)C1	9
CN(C)C(=O)c1cccc(-c2ccc(C3[C@@H]4CN(C(=O)Cc5ccccc5)C[C@H]3N4)cc2)c1 (some centres undefined)	9
C[C@H](CO)N1C[C@H](C)[C@@H](CN(C)Cc2ccccc2C(F)(F)F)OCc2ccccc2-c2c(n(C)c3ccccc23)C1=O	-46*
COc1cccc(CN2CCCCN3[C@H](CO)[C@@H](c4ccc(-c5cccnc5)cc4)[C@H]3C2)c1	5
C[C@H]1CN([C@@H](C)CO)C(=O)c2c(c3ccccc3n2C)-c2ccccc2CO[C@@H]1CN(C)C(=O)c1ccc(F)cc1	-32*
C[C@H]1CN([C@@H](C)CO)C(=O)CCCn2nncc2CO[C@@H]1CN(C)Cc1ccc(O)cc1	0
